The nature of assay [1]: qHTS for Activators of Parkin Expression: LOPAC Validation Assay (FLuc Reporter) (AID 720573;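 also: 0% = DMSO and 100% = positive control compounds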). The essentials:
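Neuronal cell line stably expressing FLuc/NLuc coincidence reporter under the Parkin promoter, 1,500 cells/well, dosed 24 h after seeding in 7-point series for 24 h at 37 C. FLuc luminescence read; normalized to DMSO and positive control (100%).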
A general note: qHTS replaces the single test concentration by a dilution series.

Assay [2] deals with T1, Hexokinase-4 (Homo sapiens) + Glucokinase regulatory protein (Homo sapiens) (UniProt P35557+Q14397). Description: qHTS assay for inhibitors of recombinant human GCK-GKRP interaction: Diaphorase-coupled assay (AID 743205). In outline:
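Compounds pre-incubated 20 min with substrate, then 10 nM GST-GCK with 10 nM FLAG-GKRP added. GCK activity coupled via G6PDH and diaphorase to resorufin (5 mM glucose, 0.4 mM ATP, 0.15 mM NADP+, pH 7.6), read kinetically over 30 minutes at Ex 525/Em 590 nm.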

In assay [3] the target is T1, Hexokinase-4 (Homo sapiens) + Glucokinase regulatory protein (Homo sapiens). In words: qHTS assay for inhibitors of recombinant human GCK-GKRP interaction: ADP-Glo assay (AID 743206).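 Also: plate controls were DMSO plus enzyme for no effect and no enzyme for full effect.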 The essentials: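 GST-GCK and FLAG-GKRP (15 nM each in the dispensed mix, with 2 uM S6P) react with 0.4 mM ATP and 5 mM glucose (final) in Hepes pH 7.6 for 60 min at room temperature. ADP is measured by ADP-Glo luminescence.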

The target is the same in assay [4]. Description: qHTS assay for inhibitors of recombinant human GCK-GKRP interaction: HTRF assay (AID 743207).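 Also: 0% = DMSO with GCK present and -100% = DMSO wells lacking GCK.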 The essentials: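 HTRF binding of 5 nM GST-GCK and 5 nM FLAG-GKRP with 2 uM S6P in pH 7.1 Hepes buffer (MgCl2, KCl, DTT, Tween 20, BSA). Anti-FLAG XL665 and anti-GST donor added, 60 min at room temperature; 665/615 nm read, normalized to with- and without-GCK controls.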

Assay [5] is described as follows: qHTS Assay for Identifying Gametocytocidal Compounds (AID 743244). Also: potency is read from the fitted curve at half-maximal effect.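 As to max response: % is scaled to controls: 0 for no effect and ±100 for the full control effect; actives lower the fluorescent signal which means gametocytes are killed.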 Particulars: P. falciparum 3D7 stage III-V gametocytes, alamarBlue, 72 h; max response: stronger effect = lower value. In outline:
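Using 20,000 stage III–V 3D7 gametocytes per well, compounds were incubated 72 h under 37 °C/5% CO2. Viability was then assessed by 24 h alamarBlue reduction, measured fluorometrically at 525/598 nm.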

Assay [6] is described as follows: qHTS assay for measurement of the activity of small molecule inhibitors on Zika virus induced Caspase-3 activity in human astrocytoma cells (AID 1224859).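 Also: plate controls were ZIKV-infected untreated cells for no effect and uninfected cells for full effect.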 The essentials: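 Inhibition of Zika-induced caspase-3/7 activity: SNB-19 cells, 1 h compound pretreatment, ZIKV 2 FFU/cell for 6 h at 37 C, Caspase-Glo luminescence read-out.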
The nature of assay [7]: qHTS profiling for inhibitors of Plasmodium falciparum (3D7) proliferation (AID 743322).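 Also: infected erythrocytes exposed to compound for 72 h before lysis; 100% = DMSO vehicle wells and 0% = 0.29 µM artemisinin.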 The following applies: P. falciparum 3D7 proliferation; at 28.7 µM (top of the series). In outline: (§1)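 Erythrocytes infected with P. falciparum (0.3% parasitemia, 2.5% hematocrit) incubated with compounds 72 h at 37 C, 5% CO2. Lysis with saponin/Triton buffer containing SYBR Green I, overnight at room temperature in the dark; DNA fluorescence (485/535 nm) normalised to 0.29 uM artemisinin and DMSO.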

Assay [8] in a line: qHTS profiling for inhibitors of Plasmodium falciparum (DD2) proliferation (AID 743323; call rule not given here). Particulars: lower = more inhibition; at 28.7 µM (top of the series). The essentials:
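1536-well qHTS; infected RBCs 0.3% parasitemia/2.5% Hct final; cpd 72 h 37 C 5% CO2; lysis buffer + SYBR Green I, o/n RT dark; FI 485/535; norm. to 0.29 uM artemisinin and DMSO, plate-stack corrected.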

Assay [9] can be described thus: qHTS profiling for inhibitors of Plasmodium falciparum (HB3) proliferation (AID 743324).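 Also: 100% = DMSO vehicle wells and 0% = artemisinin-treated control wells.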 The following applies: Plasmodium falciparum HB3 blood-stage proliferation; at 28.7 µM (top of the series). In outline: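 P. falciparum HB3 grown in erythrocytes (0.3% parasitemia, 2.5% hematocrit final) with compound for 72 h at 37 C, 5% CO2. Parasite DNA detected by SYBR Green after saponin/triton lysis overnight; normalized to 0.29 uM artemisinin and DMSO.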

Assay [10] can be described thus: qHTS profiling of the MIPE4 collection as inhibitors of Plasmodium falciparum (3D7) proliferation (AID 743344; call rule not given here;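 also: scaled between DMSO vehicle wells and 0.29 µM artemisinin as full inhibition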). The following applies: P. falciparum 3D7 in erythrocytes, SYBR Green DNA fluorescence, 72 h; at 28.5 µM (top of the series). In outline:
as §1

Assay [11] is described as follows: qHTS profiling of the MIPE4 collection as inhibitors of Plasmodium falciparum (DD2) proliferation (AID 743345; call rule not given here). Particulars: P. falciparum Dd2 in erythrocytes, SYBR Green DNA, 72 h; at 28.5 µM (top of the series). The essentials:
as §1

Assay [12] is described as follows: qHTS profiling of the MIPE4 collection as inhibitors of Plasmodium falciparum (DD2) proliferation (Rep 2) (AID 743346; call rule not given here). The following applies: P. falciparum Dd2 in erythrocytes, SYBR Green DNA, 72 h; at 28.5 µM (top of the series). The essentials: as §1
Assay [13] can be described thus: qHTS profiling of the MIPE4 collection as inhibitors of Plasmodium falciparum (HB3) proliferation (AID 743347; call rule not given here;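 also: plate controls were DMSO vehicle wells for no effect and artemisinin wells for full effect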). The following applies: P. falciparum HB3 in erythrocytes, SYBR Green DNA, 72 h; at 28.5 µM (top of the series). In outline:
as §1

Records with an inconclusive call do not appear. Active and inactive are the calls of the source. Unless noted, calls follow the shape of the dose curve; as a rule, active = well fitted curve in the direction sought with a large enough effect; inconclusive = small, poorly fitted or top-dose-only effect, or another doubt; inactive = no such curve, though single readings can be large; an effect the other way counts as inactive or inconclusive.

T1 sequence (P35557 whole entry, looked up): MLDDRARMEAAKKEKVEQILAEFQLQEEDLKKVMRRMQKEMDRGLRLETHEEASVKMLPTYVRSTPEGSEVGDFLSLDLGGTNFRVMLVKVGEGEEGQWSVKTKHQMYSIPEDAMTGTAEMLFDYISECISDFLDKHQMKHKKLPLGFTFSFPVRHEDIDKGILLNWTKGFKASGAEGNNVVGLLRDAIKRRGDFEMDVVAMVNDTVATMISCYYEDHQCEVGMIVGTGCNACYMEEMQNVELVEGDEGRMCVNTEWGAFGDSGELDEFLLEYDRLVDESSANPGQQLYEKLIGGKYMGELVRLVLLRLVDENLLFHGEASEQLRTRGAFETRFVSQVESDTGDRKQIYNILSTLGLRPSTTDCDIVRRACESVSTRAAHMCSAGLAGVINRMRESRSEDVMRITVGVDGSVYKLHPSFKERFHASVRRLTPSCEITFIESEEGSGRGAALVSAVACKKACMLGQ
T1 sequence (Q14397 whole entry, looked up): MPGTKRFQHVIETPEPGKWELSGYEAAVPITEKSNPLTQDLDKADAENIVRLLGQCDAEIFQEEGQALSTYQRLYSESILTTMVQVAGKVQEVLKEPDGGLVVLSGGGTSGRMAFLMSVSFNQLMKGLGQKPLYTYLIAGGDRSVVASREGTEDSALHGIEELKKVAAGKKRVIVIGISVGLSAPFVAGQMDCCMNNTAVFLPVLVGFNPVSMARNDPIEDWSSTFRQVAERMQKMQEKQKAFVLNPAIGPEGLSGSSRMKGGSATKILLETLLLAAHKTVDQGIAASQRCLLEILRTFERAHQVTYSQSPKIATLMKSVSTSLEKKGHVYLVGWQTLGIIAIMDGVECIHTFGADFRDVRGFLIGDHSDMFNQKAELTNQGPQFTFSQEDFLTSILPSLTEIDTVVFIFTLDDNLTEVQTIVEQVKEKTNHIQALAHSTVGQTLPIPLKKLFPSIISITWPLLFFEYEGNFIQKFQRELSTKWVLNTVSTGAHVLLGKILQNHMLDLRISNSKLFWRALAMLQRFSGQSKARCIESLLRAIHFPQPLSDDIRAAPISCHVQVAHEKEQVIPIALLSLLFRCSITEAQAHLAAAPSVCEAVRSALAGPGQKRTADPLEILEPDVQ

Turning to `C[N+](C)(C)CCOC(=O)CBr`, the compound was classed as inactive in assay [1], in [3], in assay [4] and in assay [6]. Moreover, the Potency entry in assay [2] was “inactive”. Also, the max response in assay [5] was 20.4% (inactive).
Regarding `C/C(O)=C(\C#N)C(=O)Nc1cc(Br)ccc1Br`, the result in [1], in assay [3], in assay [4] and in assay [6] was inactive. Further, the Potency entry in assay [2] is “inactive”. The max response in assay [5] is -6.48% (inactive).
For `NC(Cc1ccc(N(CCCl)CCCl)cc1)C(=O)O` (stereo not drawn), the outcome in assay [1], in [3], in [4] and in assay [6] was inactive. Further, the Potency result in assay [2] was “inactive”. In addition, in assay [5], the max response was 8.23% (inactive). The compound further had a remaining parasite growth % (stronger effect = lower value) in [7] of 34.1%. This compound returned an activity, percent of control in assay [8] of 18.8%. This compound returned a remaining proliferation (% of control), lower = more inhibition in [9] of 9.39%.
In the case of `N[C@@H](CCl)C(=O)O`, the outcome in assay [1], in assay [3], in [4] and in [6] was inactive. In addition, the Potency entry in assay [2] was “inactive”. Moreover, the max response in [5] was 3.64% (inactive).
In the case of `OCc1cnc[nH]1`, the call in assay [1], in [3], in [4] and in assay [6] was inactive. The Potency entry in assay [2] was “inactive”. The max response in assay [5] was 26.7% (inactive).
Consider `CC(N)[C@H](O)c1ccc(O)c(O)c1` (stereo partly drawn), for which the call in [1], in [3], in assay [4] and in [6] was inactive. Moreover, the Potency result in assay [2] is “inactive”. In addition, the max response in [5] is 7.97% (inactive).
As for `COc1cc(CC(C)N)c(OC)cc1I` (stereo not drawn), the compound was classed as inactive in [1], in [3], in assay [4] and in assay [6]. Besides, the Potency result in assay [2] was “inactive”. Besides, the max response in [5] is 3.52% (inactive).
Consider `Oc1ccc2c3c1O[C@H]1c4[nH]c5ccccc5c4C[C@@]4(O)C(C2)N(CC2CC2)CCC314` (stereo partly drawn), for which the Potency entry in assay [2] was “inactive”. In addition, the outcome in [4] and in assay [6] was inactive. Also, the parasite growth, % of DMSO control in assay [10] was 5.78%. The compound also showed a parasite growth remaining, % of DMSO control (lower = more inhibition) in [11] of 28.3%. This compound showed a parasite growth, % of control (lower = inhibition) in assay [12] of 12.6%. Further, the growth, % of control in assay [13] worked out at 5.24%.
In the case of `NC(CCCCCP(=O)(O)O)C(=O)O` (stereo not drawn), the call in [1], in [3], in [4] and in [6] was inactive. In addition, the Potency entry in [2] was “inactive”. Also, the max response in assay [5] was -2.34% (inactive).
`CC(Cc1ccc(OCC(=O)O)cc1)NCC(O)c1cccc(Cl)c1` (stereo not drawn): the result in assay [1], in assay [3], in assay [4] and in [6] was inactive. Besides, the Potency result in [2] was “inactive”. In addition, the max response in assay [5] is 16.8% (inactive).
Take `CCOC(=O)c1ncn2c1[C@@H]1CCCN1C(=O)c1cc(OC)ccc1-2`: the outcome in assay [1], in assay [3], in [4] and in assay [6] was inactive. Also, the Potency result in [2] was “inactive”. For the same compound, the max response in assay [5] was -1.18% (inactive).
For the compound `COc1ccc2[nH]cc(CCN)c2c1`, the compound was called inactive in [1], in assay [3], in [4] and in [6]. In assay [2], the Potency entry was “inactive”. The max response in assay [5] was 15.8% (inactive).
`CC(N)Cc1c[nH]c2ccc(OCc3cccs3)cc12` (stereo not drawn): the compound was called inactive in assay [1], in [3], in [4] and in assay [6]. The Potency result in assay [2] was “inactive”. For the same compound, in [5], the Potency is 1410 nM (active).
Consider `N[C@@H](Cn1ccc(=O)[nH]c1=O)C(=O)O`, for which the outcome in [1], in assay [3], in assay [4] and in assay [6] was inactive. The Potency result in assay [2] is “inactive”. Further, the max response in assay [5] was 15.1% (inactive).
